# Assay results as given in ChEMBL document CHEMBL1961873, “Compounds: GSK PKIS; Assays: Nanosyn kinase panel” (2012).
# Target: Tyrosine-protein kinase Yes (Homo sapiens) (UniProt P07947)
# Conditions: at 0.1 µM
# Chain of Tyrosine-protein kinase Yes (Homo sapiens) (P07947 2-543 limits assumed): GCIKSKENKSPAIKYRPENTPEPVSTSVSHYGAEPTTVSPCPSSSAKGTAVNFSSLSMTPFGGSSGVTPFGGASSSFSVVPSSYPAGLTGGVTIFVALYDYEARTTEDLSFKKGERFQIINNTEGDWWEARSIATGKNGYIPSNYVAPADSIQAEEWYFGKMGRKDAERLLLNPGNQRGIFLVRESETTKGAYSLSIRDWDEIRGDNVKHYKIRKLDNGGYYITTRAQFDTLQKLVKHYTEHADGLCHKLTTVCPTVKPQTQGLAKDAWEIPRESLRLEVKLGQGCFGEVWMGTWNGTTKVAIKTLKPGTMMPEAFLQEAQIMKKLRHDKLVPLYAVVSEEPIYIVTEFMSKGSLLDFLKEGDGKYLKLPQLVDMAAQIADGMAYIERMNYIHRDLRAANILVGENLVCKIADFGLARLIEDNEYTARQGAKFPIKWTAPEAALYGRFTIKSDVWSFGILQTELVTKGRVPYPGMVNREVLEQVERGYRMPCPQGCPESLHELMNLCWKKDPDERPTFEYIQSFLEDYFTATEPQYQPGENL
row,SMILES,inhibition
1,Fc1ccc(-c2nn3ccccc3c2-c2ccncc2)cc1,0.18%
2,NS(=O)(=O)c1ccc(N/N=C2\C(=O)Nc3ccc4ncccc4c32)cc1,9.32%
3,CCc1nn2ncccc2c1-c1ccnc(NC2CC2)n1,1.2%
4,O=C(Nc1n[nH]c2cc(-c3ccc(F)cc3)ccc12)C1CC1,1.98%
5,CCCN1CCC(c2ccc(Nc3nc(Nc4cc(F)ccc4C(N)=O)c4cc[nH]c4n3)c(OC)c2)CC1,5.76%
6,CCCN(CCS(C)(=O)=O)Cc1ccc(-c2ccc3ncnc(Nc4ccc(OCc5cccc(F)c5)c(Cl)c4)c3c2)o1,1.86%
7,CCn1cc(-c2ccnc3[nH]ccc23)c(-c2cccc(NC(=O)Nc3ccc(OCc4ccccc4)cc3)c2)n1,1.1%
8,CC(C)COC(=O)c1ccc2c(c1)/C(=C/Nc1ccc(S(N)(=O)=O)cc1)C(=O)N2,0.49%
9,NS(=O)(=O)c1ccc(Nc2ncc(-c3ccccc3)o2)cc1,3.4%
10,Cc1ccc(O)cc1Nc1ccnc2cc(-c3ccccn3)ccc12,58.2%
11,COc1cc2ncn(-c3cc(OCc4ccccc4C(F)(F)F)c(C(=O)N(C)C)s3)c2cc1OC,0.64%
12,COc1ccc(-c2nn3ncccc3c2-c2ccnc(Nc3ccc4c(c3)OCCO4)n2)cc1,79.3%
13,COc1cccc(-n2ncc3c(N/N=C/c4ccc(F)cc4)ncnc32)c1,5.87%
14,COc1cc(Nc2nccc(Nc3ccc4c(C)n[nH]c4c3)n2)cc(OC)c1OC,28.4%
15,COc1ccc(-c2cc3c(N)ncnc3o2)cc1,0.83%
16,Nc1ncc(-c2cccc(S(N)(=O)=O)c2)c2scc(-c3ccc(F)c(Cl)c3)c12,11.5%
17,COC(=O)c1sc(-n2cnc3cc(OC)c(OC)cc32)cc1OCc1ccccc1C(F)(F)F,6.36%

row,SMILES,inhibition
1,Clc1ccc(-c2nn3ncccc3c2-c2ccnc(Nc3ccccc3)n2)cc1,44.9%
2,CC(=O)NCc1cccc(C#Cc2cncnc2Nc2ccc(OCc3cccc(F)c3)c(Cl)c2)c1,0.55%
3,COc1cc2c(cc1Nc1nc(Nc3ccsc3C(N)=O)c3cc[nH]c3n1)N(C(=O)CN(C)C)CCC2(C)C,2.57%
4,Cc1cccc(Nc2ncc(-c3ccccc3)o2)c1,0.94%
5,CCn1c(-c2nonc2N)nc2cnc(Oc3cccc(NC(=O)c4ccc(N(C)C)cc4)c3)cc21,0.93%
6,COc1ccc(-c2oc3ncnc(N)c3c2-c2ccc(NC(=O)Nc3cc(C(F)(F)F)ccc3F)cc2)cc1,15.7%
7,COc1cc(/C=N/Nc2ncnc3[nH]ncc23)ccc1O,16.4%
8,Fc1cccc(COc2ccc(Nc3ncnc4sc(-c5ccco5)cc34)cc2Cl)c1,1.73%
9,CN1CCC(n2cnc(-c3ccc(F)cc3)c2-c2ccnc(Nc3ccccc3)n2)CC1,8.83%
10,CNC(=O)c1cccc(C#Cc2cncnc2Nc2ccc(OCc3cccc(F)c3)c(Cl)c2)c1,2.71%
11,CCOc1ccc2c(-c3ccnc(Nc4cccc(C(F)(F)F)c4)n3)cnn2n1,0.08%
12,CCN1CCC(CC(=O)Nc2n[nH]c3nnc(-c4cccc(F)c4F)cc23)CC1,2.07%
13,FC(F)(F)c1cccc(-c2nn3ncccc3c2-c2ccnc(Nc3ccc4c(c3)OCCO4)n2)c1,32.1%
14,CN(C)CCOc1ccc(-c2nc(-c3ccncc3)c(-c3ccc4c(c3)CC/C4=N\O)[nH]2)cc1,3.06%
15,Cc1cccc2c1NC(=O)/C2=N\Nc1ccc(S(N)(=O)=O)cc1,0.81%
16,COc1cccc(-c2c[nH]c3c(N/N=C/c4ccncc4)ncnc23)c1,19.6%
17,COc1ccc(-c2cc(-c3c[nH]nc3-c3ccccn3)ccn2)cc1,3.5%

# Target: Tyrosine-protein kinase Yes (Homo sapiens) (UniProt P07947)
# Conditions: at 1 µM
row,SMILES,inhibition
1,Fc1ccc(-c2nn3ccccc3c2-c2ccncc2)cc1,5.66%
2,NS(=O)(=O)c1ccc(N/N=C2\C(=O)Nc3ccc4ncccc4c32)cc1,48.2%
3,CCc1nn2ncccc2c1-c1ccnc(NC2CC2)n1,6.6%
4,O=C(Nc1n[nH]c2cc(-c3ccc(F)cc3)ccc12)C1CC1,6.64%
5,CCCN1CCC(c2ccc(Nc3nc(Nc4cc(F)ccc4C(N)=O)c4cc[nH]c4n3)c(OC)c2)CC1,19.3%
6,CCCN(CCS(C)(=O)=O)Cc1ccc(-c2ccc3ncnc(Nc4ccc(OCc5cccc(F)c5)c(Cl)c4)c3c2)o1,8.75%
7,CCn1cc(-c2ccnc3[nH]ccc23)c(-c2cccc(NC(=O)Nc3ccc(OCc4ccccc4)cc3)c2)n1,24.8%
8,CC(C)COC(=O)c1ccc2c(c1)/C(=C/Nc1ccc(S(N)(=O)=O)cc1)C(=O)N2,22.1%
9,NS(=O)(=O)c1ccc(Nc2ncc(-c3ccccc3)o2)cc1,7.73%
10,Cc1ccc(O)cc1Nc1ccnc2cc(-c3ccccn3)ccc12,90.7%
11,COc1cc2ncn(-c3cc(OCc4ccccc4C(F)(F)F)c(C(=O)N(C)C)s3)c2cc1OC,6.88%
12,COc1ccc(-c2nn3ncccc3c2-c2ccnc(Nc3ccc4c(c3)OCCO4)n2)cc1,95.8%
13,COc1cccc(-n2ncc3c(N/N=C/c4ccc(F)cc4)ncnc32)c1,25.1%
14,COc1cc(Nc2nccc(Nc3ccc4c(C)n[nH]c4c3)n2)cc(OC)c1OC,70.7%
15,COc1ccc(-c2cc3c(N)ncnc3o2)cc1,6.69%
16,Nc1ncc(-c2cccc(S(N)(=O)=O)c2)c2scc(-c3ccc(F)c(Cl)c3)c12,56.4%
17,COC(=O)c1sc(-n2cnc3cc(OC)c(OC)cc32)cc1OCc1ccccc1C(F)(F)F,27%

row,SMILES,inhibition
1,Clc1ccc(-c2nn3ncccc3c2-c2ccnc(Nc3ccccc3)n2)cc1,89.5%
2,CC(=O)NCc1cccc(C#Cc2cncnc2Nc2ccc(OCc3cccc(F)c3)c(Cl)c2)c1,6.04%
3,COc1cc2c(cc1Nc1nc(Nc3ccsc3C(N)=O)c3cc[nH]c3n1)N(C(=O)CN(C)C)CCC2(C)C,0.61%
4,Cc1cccc(Nc2ncc(-c3ccccc3)o2)c1,11.3%
5,CCn1c(-c2nonc2N)nc2cnc(Oc3cccc(NC(=O)c4ccc(N(C)C)cc4)c3)cc21,2.45%
6,COc1ccc(-c2oc3ncnc(N)c3c2-c2ccc(NC(=O)Nc3cc(C(F)(F)F)ccc3F)cc2)cc1,80.1%
7,COc1cc(/C=N/Nc2ncnc3[nH]ncc23)ccc1O,58%
8,Fc1cccc(COc2ccc(Nc3ncnc4sc(-c5ccco5)cc34)cc2Cl)c1,4.21%
9,CN1CCC(n2cnc(-c3ccc(F)cc3)c2-c2ccnc(Nc3ccccc3)n2)CC1,42.3%
10,CNC(=O)c1cccc(C#Cc2cncnc2Nc2ccc(OCc3cccc(F)c3)c(Cl)c2)c1,4.41%
11,CCOc1ccc2c(-c3ccnc(Nc4cccc(C(F)(F)F)c4)n3)cnn2n1,3.08%
12,CCN1CCC(CC(=O)Nc2n[nH]c3nnc(-c4cccc(F)c4F)cc23)CC1,5.8%
13,FC(F)(F)c1cccc(-c2nn3ncccc3c2-c2ccnc(Nc3ccc4c(c3)OCCO4)n2)c1,82.8%
14,CN(C)CCOc1ccc(-c2nc(-c3ccncc3)c(-c3ccc4c(c3)CC/C4=N\O)[nH]2)cc1,16.4%
15,Cc1cccc2c1NC(=O)/C2=N\Nc1ccc(S(N)(=O)=O)cc1,-0.24%
16,COc1cccc(-c2c[nH]c3c(N/N=C/c4ccncc4)ncnc23)c1,65.2%
17,COc1ccc(-c2cc(-c3c[nH]nc3-c3ccccn3)ccn2)cc1,7.41%
